# Hit rate of the full screen: of about 2,300 compounds, about 1,400 (61%) were called active. Roughly 29% stayed inconclusive and do not appear here. So high a share suggests a set chosen from earlier hits. The list shows a part of the results. A number with no mark means an inactive call. Calls come from the whole dose curve; as a rule, active = well fitted inhibition curve with a large enough effect; inconclusive = small, poorly fitted or top-dose-only effect, or effect the other way; inactive = no such curve, though single readings can be large or run the other way.
# Experiment: Confirmation screen for delayed death inhibitors of the malarial parasite plastid, 96 hour incubation; note: nearly all actives have a fitted effect of over 60% in size
# Conditions: P. falciparum luciferase growth in erythrocytes; series mostly up to 28.7 µM; activity change, negative = inhibition: at the top concentration
# Procedure, shortened: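 Erythrocytes infected with luciferase-expressing P. falciparum (2% hematocrit, 0.1% parasitemia final) in RPMI 1640 with 0.5% Albumax, exposed to compounds 96 h at 37 C, 5% CO2. Growth inhibition read as decreased luciferase luminescence.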
# % is set by controls: 0 for no effect and ±100 for the full control effect; potency is the fitted concentration of half-maximal effect.
Structure (SMILES),Potency,"activity change, negative = inhibition [%]"
CS(=O)(=O)Nc1ccc(C2=NN(C(=O)c3ccco3)C(c3ccc(F)cc3)C2)cc1 (centres undefined),10 µM (active),–
COc1ccc(C(=O)NCC(=O)N/N=C/c2ccc([N+](=O)[O-])s2)cc1OC,6.31 µM (active),–
Clc1cccc(CN2CCc3c([nH]c4ccccc34)C2)c1,12.6 µM (active),–
Cn1c(CCN2CCCC2)nc2cc(NS(=O)(=O)c3ccccc3)ccc21,3.55 µM (active),–
Clc1ccc(-c2c[n+](Cc3ccc(Cl)cc3Cl)c3n2CCCCC3)cc1,0.0794 µM (active),–
COC(=O)C(=C/C(C)=C/c1cccs1)C(=O)OC,12.6 µM (active),–
Cc1ccc2c(c1)C1CC(C)(O2)N(c2cccc(C(=O)N3CCN(c4ccccn4)CC3)c2)C(=O)N1 (centres undefined),12.6 µM (active),–
Cc1ccc(C)c(-c2cc(C(=O)NNC(=S)NCC(C)C)c3ccccc3n2)c1,11.2 µM (active),–
COc1ccc2c(c1)c(C(=O)N/N=C/c1ccc(OC)c(OC)c1)c(C)n2C,8.91 µM (active),–
COC(=O)c1ccc(CNCC(=O)Nc2ccc(C(=O)OC)cc2)cc1,–,-15.1
Cc1ccc(S(=O)(=O)Nc2cccc3ncccc23)s1,3.98 µM (active),–
CCC(=O)N1CCc2cc(S(=O)(=O)N3CCCCCC3)ccc21,12.6 µM (active),–
CC(Sc1nc2cc(Cl)ccc2s1)C(=O)Nc1cccc(S(=O)(=O)N2CCOCC2)c1 (centres undefined),12.6 µM (active),–
OC(c1cc(C(F)(F)F)nc2c(Cl)cc(Cl)cc12)C1CCCCN1 (centres undefined),0.0224 µM (active),–
CCCCCCn1ccc(=N)cc1,3.55 µM (active),–
Cc1nc(-c2ccccn2)sc1C(=O)Nc1ccc(Cl)c(Cl)c1,–,-23
CCC(C)[C@H](NC(=O)NCCCOC(C)C)C(=O)OC (some centres undefined),–,-4.01
Cc1ccc(S(=O)(=O)N(CC(=O)NCc2ccco2)c2ccccc2C)cc1,11.2 µM (active),–
CN(C)C1(CNC(=O)C2CCC(=O)N(Cc3ccc(Cl)cc3)C2)CCCCC1 (centres undefined),5.62 µM (active),–
COc1cc(CN2CCN(CC#Cc3ccccc3)CC2CCO)cc(OC)c1 (centres undefined),14.1 µM (active),–
OC1C2(Cc3ccccc3)CN3CCN(C2)CC1(Cc1ccccc1)C3 (centres undefined),2 µM (active),–
C=C[C@]1(C)C[C@@H](OC(=O)CSCCN(CC)CC)[C@]2(C)C(C)CC[C@]3(CCC(=O)[C@H]32)[C@@H](C)[C@@H]1O (some centres undefined),2 µM (active),–

Structure (SMILES),Potency,"activity change, negative = inhibition [%]"
CCc1ccc(OCCNC(=O)c2ccco2)cc1,12.6 µM (active),–
COc1ccc(-c2c(-c3cc(OC)cc(OC)c3)n(C)c3ccc(-c4ccc5[nH]ccc5c4)cc23)cc1,6.31 µM (active),–
O=C(NC1CCCC1)C1CC(=O)N(CCc2ccccc2)C1 (centres undefined),–,-58
O=C(Cc1cccs1)NCCc1ccc(Cl)cc1,5.62 µM (active),–
Cc1ccc(CN(Cc2ccccn2)C(=O)Nc2ccc(C)c(C)c2)cc1,15.8 µM (active),–
O=C(COc1ccc(Cl)cc1)NCc1nnc2c3ccccc3c(-c3ccccc3)nn12,12.6 µM (active),–
CC(C)(C)n1ncc2c(=O)n(Cc3ccccc3Br)cnc21,12.6 µM (active),–
Cc1ccc(S(=O)(=O)Nc2cc(=O)[nH]c(SCc3ccc(Cl)cc3)n2)cc1,11.2 µM (active),–
Cc1ccc(-c2nnc(N3CCOCC3)c3ccccc23)cc1S(=O)(=O)NCC1CCCO1 (centres undefined),2.51 µM (active),–
COc1ccc(C)cc1NC(=O)CSCc1ccccc1C,12.6 µM (active),–
COc1cc(/C=C2\CC(C(C)(C)C)C/C(=C\c3cc(OC)c(OC)c(OC)c3)C2=O)cc(OC)c1OC (centres undefined),3.16 µM (active),–
COc1ccccc1OCC(=O)Nc1ccc(S(=O)(=O)N2CCCCCC2)cc1,12.6 µM (active),–
O=C(N/N=C(\CC(=O)c1cccs1)C(F)(F)F)c1ccncc1,–,-31.4
COc1ccc(-c2cc(-c3ccccc3)nc(SC(C)C(=O)O)c2C#N)cc1 (centres undefined),10 µM (active),–
C/C(=C\C(=O)c1ccncc1)Nc1ccccc1O,15.8 µM (active),–
CCCCNc1nc2sc3c(c2c(=O)n1-c1cccc(Cl)c1)CCN(C)C3,1.26 µM (active),–
CN(Cc1c(C(=O)N/N=C/c2cccc(O)c2)nnn1-c1nonc1N)c1ccccc1,–,-21.5
CN1CCN(c2ncnc3c2c(-c2ccccc2)cn3-c2ccc(F)cc2)CC1,11.2 µM (active),–
COc1ccc(NC(=O)[C@H](Cc2c[nH]c3ccccc23)NC(=O)[C@@H]2Cc3ccccc3CN2)cc1,6.31 µM (active),–
COc1ccc(/C=C/C(=O)c2ccc(C(=O)/C=C/c3ccc(OC)c(OC)c3)cc2)cc1OC,–,-104
CC(C)(C)Sc1ccc([N+](=O)[O-])cc1C(=O)Nc1ccncc1,2.51 µM (active),–
O=C(/C=C/c1cccnc1)c1ccc(O)cc1,11.2 µM (active),–

# From PubChem BioAssay AID504848 (National Center for Advancing Translational Sciences (NCATS), 2011)
